Measurements taken from PubChem BioAssay (EPA / NIEHS).
Calls of active or inactive are those of the source. Rule for the calls: active = hit-call score of the fitted dose curve at least 0.9, where 1 is the maximum; inactive = score below 0.9.

Columns and labels:
[1] = ATG_CRE_CIS: Attagene CIS-FACTORIAL HepG2 Assay for human cAMP Responsive Element (CRE) binding protein 3 (AID 2282926); details: HepG2 CRE cis-reporter, Attagene multiplexed mRNA; actives raise or lower the signal
Outline: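 We dosed HepG2 cells bearing multiple cis-promoter reporter units for 24 h and measured reporter mRNA by RT-PCR with capillary electrophoresis detection. Bidirectional concentration-response fitting used DMSO as negative control.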

[2] = biological target: CCAAT/enhancer-binding protein beta (Homo sapiens) (UniProt P17676); test: ATG_C_EBP_CIS: Attagene CIS-FACTORIAL HepG2 Assay for human CCAAT/Enhancer Binding Protein (C/EBP) beta (AID 2282927); details: HepG2 Attagene cis-factorial transcription factor reporter; actives raise or lower the signal
Chain of CCAAT/enhancer-binding protein beta (Homo sapiens) (P17676 whole entry, looked up): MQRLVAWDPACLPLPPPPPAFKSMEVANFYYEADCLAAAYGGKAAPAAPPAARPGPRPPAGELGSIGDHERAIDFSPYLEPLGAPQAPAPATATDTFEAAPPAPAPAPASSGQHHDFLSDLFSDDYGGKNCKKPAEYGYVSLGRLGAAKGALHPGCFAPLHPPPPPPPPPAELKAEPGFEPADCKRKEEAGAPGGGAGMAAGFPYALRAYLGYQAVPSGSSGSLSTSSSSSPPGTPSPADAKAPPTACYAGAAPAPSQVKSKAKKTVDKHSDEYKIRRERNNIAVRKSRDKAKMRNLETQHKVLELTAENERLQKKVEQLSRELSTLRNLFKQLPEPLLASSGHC
Outline: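 Following a 24 h incubation with test chemical, transfected HepG2 cells yielded RNA whose reporter transcripts were quantified by RT-PCR and fluorescent capillary electrophoresis, with DMSO serving as baseline for bidirectional fitting.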

[3] = ATG_CMV_CIS: Attagene CIS-FACTORIAL HepG2 Assay for human CMV (Internal Marker) (AID 2282928); details: HepG2 CMV promoter reporter, transcription factor profiling; actives raise or lower the signal;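 note: endpoint acts as a background internal control marker rather than a target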
Outline: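 After transient transfection of HepG2 with reporter transcription units driven by cis-regulatory promoters, cells receive test chemical for 24 h. Labeled reporter amplicons, digested with HpaI, are sized and quantified by capillary electrophoresis against DMSO.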

[4] = ATG_DR4_LXR_CIS: Attagene CIS-FACTORIAL HepG2 Assay for human Liver X Receptor (LXR), DR4 submotif (AID 2282929); details: HepG2 Attagene DR4 cis-reporter, mRNA transcription; actives raise or lower the signal
Outline: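 Readout: reporter transcript fluorescence after RT-PCR and capillary electrophoresis, fitted bidirectionally against DMSO controls. Human HepG2 liver cells carried transiently transfected multiplexed reporter constructs; endogenous transcription factor activity measured 24 h post-dosing.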

[5] = biological target: Aryl hydrocarbon receptor (Homo sapiens) (UniProt P35869); test: ATG_Ahr_CIS: Attagene CIS-FACTORIAL HepG2 Assay for human Aryl Hydrocarbon Receptor (Ahr) (AID 2282930); details: HepG2 AhR cis-factorial reporter transcription; actives raise or lower the signal
Chain of Aryl hydrocarbon receptor (Homo sapiens) (P35869 whole entry, looked up): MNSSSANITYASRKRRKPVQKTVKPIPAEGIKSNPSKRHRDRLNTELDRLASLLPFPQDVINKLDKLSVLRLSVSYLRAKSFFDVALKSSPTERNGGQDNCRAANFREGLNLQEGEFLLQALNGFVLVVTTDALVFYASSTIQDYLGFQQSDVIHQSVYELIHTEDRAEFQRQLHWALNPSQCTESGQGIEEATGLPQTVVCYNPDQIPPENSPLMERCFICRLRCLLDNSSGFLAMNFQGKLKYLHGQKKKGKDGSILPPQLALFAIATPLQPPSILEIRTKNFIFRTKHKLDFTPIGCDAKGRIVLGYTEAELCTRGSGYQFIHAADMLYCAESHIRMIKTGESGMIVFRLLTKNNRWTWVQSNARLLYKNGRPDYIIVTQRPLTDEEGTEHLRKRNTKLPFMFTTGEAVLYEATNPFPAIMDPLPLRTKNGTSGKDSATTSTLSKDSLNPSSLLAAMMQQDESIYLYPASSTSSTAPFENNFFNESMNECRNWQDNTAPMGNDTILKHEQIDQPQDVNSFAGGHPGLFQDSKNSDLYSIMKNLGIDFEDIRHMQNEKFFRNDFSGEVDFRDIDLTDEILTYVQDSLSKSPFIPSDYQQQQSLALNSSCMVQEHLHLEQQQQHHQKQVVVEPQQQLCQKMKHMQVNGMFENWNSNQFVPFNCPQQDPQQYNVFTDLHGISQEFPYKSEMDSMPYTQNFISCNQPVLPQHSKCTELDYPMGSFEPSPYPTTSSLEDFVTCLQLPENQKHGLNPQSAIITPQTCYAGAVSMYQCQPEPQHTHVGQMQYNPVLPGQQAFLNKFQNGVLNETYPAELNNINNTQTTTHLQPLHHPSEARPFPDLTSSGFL
Outline: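 Values derive from bidirectional fitting against DMSO negative control. Underlying signal: cis-element reporter mRNA in transiently transfected HepG2, harvested 24 h post-dose and measured by RT-PCR plus capillary electrophoresis.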

[6] = ATG_AP_1_CIS: Attagene CIS-FACTORIAL HepG2 Assay for human Activator Protein 1 (AP-1) (AID 2282931); details: HepG2 Attagene cis-factorial AP-1 reporter mRNA; actives raise or lower the signal
Outline: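 Reporter transcripts were measured 24 h after dosing by RT-PCR and capillary electrophoresis of fluorescent fragments. Cells: HepG2 carrying transfected cis-regulated reporter constructs reading endogenous factor activity. Gain or loss fitted against DMSO.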

[7] = ATG_AP_2_CIS: Attagene CIS-FACTORIAL HepG2 Assay for human Activator Protein 2 (AP-2) (AID 2282932); details: HepG2 AP-2 cis-reporter, Attagene transcription factor profiling; actives raise or lower the signal
Outline: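 HepG2 cells were transiently transfected with multiple cis-promoter reporter transcription units and dosed for 24 h. Reporter mRNA was measured by RT-PCR with capillary electrophoresis fluorescence; bidirectional fits relative to DMSO baseline.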

[8] = ATG_BRE_CIS: Attagene CIS-FACTORIAL HepG2 Assay for human Bone Morphogenetic Protein (BMP) Response Element (BRE) (AID 2282933); details: HepG2 BMP response element reporter, Attagene transcription factor profiling; actives raise or lower the signal
Outline: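 Gain- or loss-of-signal was derived by bidirectional fitting against DMSO controls. The signal came from reporter mRNA, measured by RT-PCR and capillary electrophoresis, in HepG2 cells transiently carrying multiple reporter units and dosed for 24 h.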

[9] = biological target: Transcription factor E2F1 (Homo sapiens) (UniProt Q01094); test: ATG_E2F_CIS: Attagene CIS-FACTORIAL HepG2 Assay for human E2F Transcription Factor 1 (AID 2282935); details: HepG2 Attagene cis-reporter, E2F reporter RNA transcripts; actives raise or lower the signal
Chain of Transcription factor E2F1 (Homo sapiens) (Q01094 whole entry, looked up): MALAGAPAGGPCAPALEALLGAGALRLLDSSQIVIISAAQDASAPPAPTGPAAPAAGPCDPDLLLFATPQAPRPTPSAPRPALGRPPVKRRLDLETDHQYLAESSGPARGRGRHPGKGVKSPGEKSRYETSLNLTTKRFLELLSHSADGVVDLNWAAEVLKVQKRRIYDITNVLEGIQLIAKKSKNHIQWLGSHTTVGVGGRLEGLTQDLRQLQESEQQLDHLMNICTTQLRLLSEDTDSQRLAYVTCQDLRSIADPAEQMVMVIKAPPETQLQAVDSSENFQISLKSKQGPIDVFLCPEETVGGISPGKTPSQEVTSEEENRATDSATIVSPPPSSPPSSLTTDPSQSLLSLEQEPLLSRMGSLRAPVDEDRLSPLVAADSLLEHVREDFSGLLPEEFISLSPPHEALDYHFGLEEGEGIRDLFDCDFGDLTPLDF
Outline: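 HepG2 cells transiently transfected with multiplexed cis-element reporter units, dosed for 24 h. Reporter mRNA measured by RT-PCR, 6-FAM primer-extension labeling, HpaI digestion and capillary electrophoresis; bidirectional fit versus DMSO baseline.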

C=CC(=O)OCCn1c(=O)n(CCOC(=O)C=C)c(=O)n(CCOC(=O)C=C)c1=O
outcome [1]: inactive
outcome [2]: inactive
AC50 [3]: 9.12 µM (active)
AC50 [4]: 16.5 µM (active)
AC50 [5]: 3.42 µM (active)
AC50 [6]: 53.6 µM (active)
AC50 [7]: 20 µM (active)
outcome [8]: inactive
outcome [9]: inactive

CC(C)(C)NC(N)=O
outcome [1]: inactive
outcome [2]: inactive
outcome [3]: inactive
outcome [4]: inactive
outcome [5]: inactive
outcome [6]: inactive
outcome [7]: inactive
outcome [8]: inactive
outcome [9]: inactive

CCCC1CCC(=O)O1 (stereo not drawn)
outcome [1]: inactive
outcome [2]: inactive
outcome [3]: inactive
outcome [4]: inactive
AC50 [5]: 10.2 µM (active)
outcome [6]: inactive
outcome [7]: inactive
outcome [8]: inactive
outcome [9]: inactive

CC(C)=CCCC(C)CC=O (stereo not drawn)
outcome [1]: inactive
outcome [2]: inactive
outcome [3]: inactive
outcome [4]: inactive
outcome [5]: inactive
outcome [6]: inactive
outcome [7]: inactive
outcome [8]: inactive
outcome [9]: inactive

COC(=O)c1ccc(C)cc1
outcome [1]: inactive
outcome [2]: inactive
outcome [3]: inactive
outcome [4]: inactive
outcome [5]: inactive
outcome [6]: inactive
outcome [7]: inactive
outcome [8]: inactive
outcome [9]: inactive

C=COCCOCCOCCOC=C
outcome [1]: inactive
outcome [2]: inactive
outcome [3]: inactive
outcome [4]: inactive
outcome [5]: inactive
outcome [6]: inactive
outcome [7]: inactive
outcome [8]: inactive
outcome [9]: inactive

O=P(c1ccccc1)(c1ccccc1)c1ccccc1
outcome [1]: inactive
outcome [2]: inactive
outcome [3]: inactive
AC50 [4]: 58.6 µM (active)
outcome [5]: inactive
outcome [6]: inactive
outcome [7]: inactive
outcome [8]: inactive
outcome [9]: inactive

NCCOCCO
outcome [1]: inactive
outcome [2]: inactive
outcome [3]: inactive
outcome [4]: inactive
outcome [5]: inactive
outcome [6]: inactive
outcome [7]: inactive
outcome [8]: inactive
outcome [9]: inactive

Nc1cc(Cl)c(O)c(Cl)c1
outcome [1]: inactive
outcome [2]: inactive
AC50 [3]: 186 µM (active)
outcome [4]: inactive
outcome [5]: inactive
outcome [6]: inactive
outcome [7]: inactive
outcome [8]: inactive
outcome [9]: inactive

Cc1ncc([N+](=O)[O-])n1C
outcome [1]: inactive
outcome [2]: inactive
outcome [3]: inactive
outcome [4]: inactive
outcome [5]: inactive
outcome [6]: inactive
outcome [7]: inactive
outcome [8]: inactive
outcome [9]: inactive

C[C@H]1C[C@@H]2[C@H]([C@@H](O)C[C@@]3(C)[C@H]2CC[C@]3(O)C(=O)CO)[C@@]2(C)C=CC(=O)C=C12
outcome [1]: inactive
outcome [2]: inactive
outcome [3]: inactive
outcome [4]: inactive
outcome [5]: inactive
outcome [6]: inactive
outcome [7]: inactive
outcome [8]: inactive
outcome [9]: inactive

C=CC(=O)OCC(O)COc1ccccc1 (stereo not drawn)
outcome [1]: inactive
outcome [2]: inactive
outcome [3]: inactive
AC50 [4]: 32 µM (active)
outcome [5]: inactive
outcome [6]: inactive
AC50 [7]: 26.8 µM (active)
AC50 [8]: 82.8 µM (active)
outcome [9]: inactive

O=C1CCCCCCCCCCOCCCCO1
outcome [1]: inactive
outcome [2]: inactive
outcome [3]: inactive
AC50 [4]: 74.1 µM (active)
outcome [5]: inactive
outcome [6]: inactive
outcome [7]: inactive
AC50 [8]: 100 µM (active)
outcome [9]: inactive

CC(=O)OCC=Cc1ccccc1
outcome [1]: inactive
outcome [2]: inactive
outcome [3]: inactive
outcome [4]: inactive
outcome [5]: inactive
outcome [6]: inactive
outcome [7]: inactive
outcome [8]: inactive
outcome [9]: inactive

C#C[C@]1(O)CC[C@H]2[C@@H]3CCC4=Cc5oncc5C[C@]4(C)[C@H]3CC[C@@]21C
AC50 [1]: 41.2 µM (active)
outcome [2]: inactive
outcome [3]: inactive
AC50 [4]: 14.5 µM (active)
outcome [5]: inactive
AC50 [6]: 26.2 µM (active)
outcome [7]: inactive
outcome [8]: inactive
AC50 [9]: 33.4 µM (active)

CN1Cc2c(N)cccc2C(c2ccccc2)C1 (stereo not drawn)
outcome [1]: inactive
outcome [2]: inactive
outcome [3]: inactive
outcome [4]: inactive
AC50 [5]: 59.1 µM (active)
outcome [6]: inactive
outcome [7]: inactive
outcome [8]: inactive
outcome [9]: inactive

CC(C)Oc1ccccc1O
outcome [1]: inactive
outcome [2]: inactive
outcome [3]: inactive
outcome [4]: inactive
AC50 [5]: 47.8 µM (active)
outcome [6]: inactive
outcome [7]: inactive
outcome [8]: inactive
outcome [9]: inactive

Nc1ccc(S(=O)(=O)O)c(N)c1
outcome [1]: inactive
outcome [2]: inactive
outcome [3]: inactive
outcome [4]: inactive
outcome [5]: inactive
outcome [6]: inactive
outcome [7]: inactive
outcome [8]: inactive
outcome [9]: inactive

Cc1ccc(O)c(C(C)(C)C)c1
outcome [1]: inactive
outcome [2]: inactive
outcome [3]: inactive
AC50 [4]: 100 µM (active)
outcome [5]: inactive
AC50 [6]: 100 µM (active)
outcome [7]: inactive
outcome [8]: inactive
outcome [9]: inactive

CCCCCCCCCOC(C)=O
outcome [1]: inactive
outcome [2]: inactive
outcome [3]: inactive
outcome [4]: inactive
outcome [5]: inactive
outcome [6]: inactive
outcome [7]: inactive
outcome [8]: inactive
outcome [9]: inactive

C=C(C)C(=O)OCc1ccccc1
outcome [1]: inactive
outcome [2]: inactive
outcome [3]: inactive
outcome [4]: inactive
outcome [5]: inactive
outcome [6]: inactive
outcome [7]: inactive
outcome [8]: inactive
outcome [9]: inactive

OCCCCCO
outcome [1]: inactive
outcome [2]: inactive
outcome [3]: inactive
outcome [4]: inactive
outcome [5]: inactive
outcome [6]: inactive
outcome [7]: inactive
outcome [8]: inactive
outcome [9]: inactive

C[C@]12CC[C@H]3[C@@H](CCC4=CC(=O)CC[C@@]43C)[C@@H]1CC[C@@H]2C(=O)CO
outcome [1]: inactive
outcome [2]: inactive
outcome [3]: inactive
outcome [4]: inactive
outcome [5]: inactive
outcome [6]: inactive
outcome [7]: inactive
AC50 [8]: 100 µM (active)
outcome [9]: inactive

NC(=O)Nc1ccc(Cl)cc1
outcome [1]: inactive
outcome [2]: inactive
outcome [3]: inactive
outcome [4]: inactive
outcome [5]: inactive
outcome [6]: inactive
outcome [7]: inactive
outcome [8]: inactive
outcome [9]: inactive

C=CC[N+](C)(C)CC=C
outcome [1]: inactive
outcome [2]: inactive
outcome [3]: inactive
outcome [4]: inactive
outcome [5]: inactive
outcome [6]: inactive
outcome [7]: inactive
outcome [8]: inactive
outcome [9]: inactive

COc1cccc(OC)c1
outcome [1]: inactive
outcome [2]: inactive
outcome [3]: inactive
outcome [4]: inactive
outcome [5]: inactive
outcome [6]: inactive
outcome [7]: inactive
outcome [8]: inactive
outcome [9]: inactive

Clc1ccc2c(c1)C(N1CCNCC1)=Nc1ccccc1O2
outcome [1]: inactive
AC50 [2]: 51 µM (active)
outcome [3]: inactive
outcome [4]: inactive
AC50 [5]: 41.1 µM (active)
outcome [6]: inactive
outcome [7]: inactive
outcome [8]: inactive
outcome [9]: inactive
